Reference: the supplement of paper PMC8975748
Counter-ions that a name gives are not always drawn. ± gives the standard deviation of the averaged measurements.

Legend:
[1] = tested on: Saccharomyces cerevisiae BY4741 SeMeCo community; assay: mean cell size (pixel area) (pixels); higher = larger cells; details: 10 µM; 24 h; SM minimal medium
Method in brief: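 Plates of 384 wells were acoustically predosed with drug at a final 10 µM in SM medium, and 70 µl of a Saccharomyces cerevisiae BY4741 preculture diluted from OD600 = 1.0 to OD600 = 0.3 was added for 24 h. The yeast formed a four-plasmid fluorescent community in which each plasmid complements one auxotrophy and carries a fluorescent marker. Fixed cells were imaged by automated confocal microscopy and analysed in Harmony for mean cell pixel area per well. Values are means of 3 replicates. Same SeMeCo high-content imaging drug screen: Selleck FDA-approved drugs at 10 µM, 24 h in SM medium, 384-well plates, 3 replicates.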

[2] = tested on: Saccharomyces cerevisiae BY4741 SeMeCo community; assay: z-score of prototroph abundance vs DMSO median; higher = larger share of this subpopulation than in DMSO controls; details: 10 µM; 24 h; SM minimal medium; subpopulation (auxotrophy): Prototroph
Method in brief: (§1)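 Four plasmids, each restoring a single auxotrophy and encoding a distinct fluorescent protein, were carried by a Saccharomyces cerevisiae BY4741 community. After overnight growth to OD600 1.0 and dilution to 0.3, 70 µl per well was grown for 24 h in minimal SM medium on 384-well plates acoustically predosed with library drugs at 10 µM final. Following paraformaldehyde fixation, automated confocal microscopy was used, with single-auxotroph fluorescent strains defining thresholds and autofluorescence correction. Subpopulation abundance was then scored as a z-score against the vehicle-well median.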

[3] = tested on: Saccharomyces cerevisiae BY4741 SeMeCo community; assay: z-score of subpopulation abundance vs DMSO median, subpopulation auxotrophic for L; higher = larger share of this subpopulation than in DMSO controls; details: 10 µM; 24 h; SM minimal medium; subpopulation (auxotrophy): L
Method in brief: as §1

[4] = tested on: Saccharomyces cerevisiae BY4741 SeMeCo community; assay: z-score of subpopulation abundance vs DMSO median, subpopulation auxotrophic for U; higher = larger share of this subpopulation than in DMSO controls; details: 10 µM; 24 h; SM minimal medium; subpopulation (auxotrophy): U
Method in brief: as §1

[5] = tested on: Saccharomyces cerevisiae BY4741 SeMeCo community; assay: z-score of subpopulation abundance vs DMSO median, subpopulation auxotrophic for H; higher = larger share of this subpopulation than in DMSO controls; details: 10 µM; 24 h; SM minimal medium; subpopulation (auxotrophy): H
Method in brief: as §1

[6] = tested on: Saccharomyces cerevisiae BY4741 SeMeCo community; assay: z-score of subpopulation abundance vs DMSO median, subpopulation auxotrophic for LU; higher = larger share of this subpopulation than in DMSO controls; details: 10 µM; 24 h; SM minimal medium; subpopulation (auxotrophy): LU
Method in brief: as §1

[7] = tested on: Saccharomyces cerevisiae BY4741 SeMeCo community; assay: z-score of subpopulation abundance vs DMSO median, subpopulation auxotrophic for HM; higher = larger share of this subpopulation than in DMSO controls; details: 10 µM; 24 h; SM minimal medium; subpopulation (auxotrophy): HM
Method in brief: as §1

[8] = tested on: Saccharomyces cerevisiae BY4741 SeMeCo community; assay: z-score of subpopulation abundance vs DMSO median, subpopulation auxotrophic for UM; higher = larger share of this subpopulation than in DMSO controls; details: 10 µM; 24 h; SM minimal medium; subpopulation (auxotrophy): UM
Method in brief: as §1

[9] = tested on: Saccharomyces cerevisiae BY4741 SeMeCo community; assay: z-score of subpopulation abundance vs DMSO median, subpopulation auxotrophic for HL; higher = larger share of this subpopulation than in DMSO controls; details: 10 µM; 24 h; SM minimal medium; subpopulation (auxotrophy): HL
Method in brief: as §1

[10] = tested on: Saccharomyces cerevisiae BY4741 SeMeCo community; assay: z-score of subpopulation abundance vs DMSO median, subpopulation auxotrophic for HLU; higher = larger share of this subpopulation than in DMSO controls; details: 10 µM; 24 h; SM minimal medium; subpopulation (auxotrophy): HLU
Method in brief: as §1

[11] = tested on: Saccharomyces cerevisiae BY4741 SeMeCo community; assay: z-score of subpopulation abundance vs DMSO median, subpopulation auxotrophic for HLM; higher = larger share of this subpopulation than in DMSO controls; details: 10 µM; 24 h; SM minimal medium; subpopulation (auxotrophy): HLM
Method in brief: as §1

[12] = tested on: Saccharomyces cerevisiae BY4741 SeMeCo community; assay: z-score of subpopulation abundance vs DMSO median, subpopulation auxotrophic for HUM; higher = larger share of this subpopulation than in DMSO controls; details: 10 µM; 24 h; SM minimal medium; subpopulation (auxotrophy): HUM
Method in brief: as §1

[13] = tested on: Saccharomyces cerevisiae BY4741 SeMeCo community; assay: z-score of subpopulation abundance vs DMSO median, subpopulation auxotrophic for LUM; higher = larger share of this subpopulation than in DMSO controls; details: 10 µM; 24 h; SM minimal medium; subpopulation (auxotrophy): LUM
Method in brief: as §1

[14] = tested on: Saccharomyces cerevisiae BY4741 SeMeCo community; assay: z-score of subpopulation abundance vs DMSO median, subpopulation auxotrophic for HLUM; higher = larger share of this subpopulation than in DMSO controls; details: 10 µM; 24 h; SM minimal medium; subpopulation (auxotrophy): HLUM
Method in brief: as §1

[15] = tested on: Saccharomyces cerevisiae BY4741 SeMeCo community; assay: z-score of subpopulation abundance vs DMSO median, subpopulation auxotrophic for HU; higher = larger share of this subpopulation than in DMSO controls; details: 10 µM; 24 h; SM minimal medium; subpopulation (auxotrophy): HU
Method in brief: as §1

[16] = tested on: Saccharomyces cerevisiae BY4741 SeMeCo community; assay: z-score of subpopulation abundance vs DMSO median, subpopulation auxotrophic for LM; higher = larger share of this subpopulation than in DMSO controls; details: 10 µM; 24 h; SM minimal medium; subpopulation (auxotrophy): LM
Method in brief: as §1

Row | SMILES | mean cell size [1] | z-score of prototroph abundance [2] | z-score of subpopulation abundance [3] | z-score of subpopulation abundance [4] | z-score of subpopulation abundance [5] | z-score of subpopulation abundance [6] | z-score of subpopulation abundance [7] | z-score of subpopulation abundance [8] | z-score of subpopulation abundance [9] | z-score of subpopulation abundance [10] | z-score of subpopulation abundance [11] | z-score of subpopulation abundance [12] | z-score of subpopulation abundance [13] | z-score of subpopulation abundance [14] | z-score of subpopulation abundance [15] | z-score of subpopulation abundance [16]
1 | CCCNC(C)C(=O)Nc1ccccc1C (stereo not drawn) [Prilocaine] | 12.51 ± 0.059 | -0.27 | 1 | -0.13 | 0.48 | 0.36 | 0.09 | -0.84 | -0.2 | 0.3 | 0.16 | -0.22 | 0.36 | 0.52 |  | 
2 | CN(C)CCCN1c2ccccc2Sc2ccc(Cl)cc21 [Chlorpromazine HCl] | 12.3 ± 0.24 | -0.29 | -0.35 | 0.63 | -0.33 | -0.32 | 0.19 |  | -0.55 | -0.85 | 0.11 | 0.9 | 0.52 | 0.29 | -0.02 | 
3 | COc1cc2c(cc1OC)-c1cc3ccc(OC)c(OC)c3c[n+]1CC2 [Palmatine] | 12.41 ± 0.069 | -0.25 | 2.2 | -0.98 | -0.08 | -0.2 | 1.01 | -0.01 | 1.04 | 1.86 | 0.37 | 0.8 | 1.08 | 1.87 | -1.11 | 1.94
4 | CCCCCCCCN=c1ccn(CCCCCCCCCCn2ccc(=NCCCCCCCC)cc2)cc1 [Octenidine Dihydrochloride] | 9.029 ± 0.063 | -16.1 | 3.6 | 2.6 | 13.2 | 14.2 |  | 13.5 | 20 | 5.94 | 27.7 | 26.9 | 13.8 |  | 23.6 | 0.87
5 | CCN1CCCC1CNC(=O)c1cc(S(N)(=O)=O)ccc1OC (stereo not drawn) [Sulpiride] | 12.54 ± 0.037 | 0.51 | 0.31 | -0.56 | -0.37 | -0.37 | -0.46 |  | -0.63 | -1.3 | 0.14 | -0.68 | 0.04 | 0.02 | -0.14 | -0.86
6 | CCN(CC)CCOC(=O)c1ccc(N)cc1 [Procaine] | 12.2 ± 0.13 | 0.34 | -0.42 | 1.32 | -0.4 | 0.48 | -0.99 | 0.14 | -0.79 | -1.15 | -1.03 | 0.39 |  | -0.71 | 0.81 | -0.46
7 | COCCOC(=O)C1=C(C)NC(C)=C(C(=O)OC/C=C/c2ccccc2)C1c1cccc([N+](=O)[O-])c1 (stereo not drawn) [Cilnidipine] | 12.3 ± 0.24 | -0.13 | 0.77 | -0.53 | 1.28 | 0.17 | 0.7 | -0.33 |  | 1.34 | -0.44 | 0.37 | -0.1 | -0.48 | 0.24 | 0.12
8 | O=C(O)CCNC(=O)c1ccccc1 [Betamipron] |  |  | -1.22 | 0.99 | -0.34 | -0.21 | -0.4 | 0.43 | -0.92 | -1 | -1.05 | -0.33 | -0.64 | -0.5 | 0.19 | -0.71
9 | C[C@@H](O)[C@H]1C(=O)N2C(C(=O)O)=C([C@H]3CCCO3)S[C@H]12 [Faropenem Sodium] | 12.39 ± 0.088 | -1.08 | -0.03 |  | 0.32 | 0.29 | 0.48 |  | 0 | 0.66 | -0.7 | 0.59 |  | -0.05 |  | 
10 | O=C(O)c1cc(-c2ccc(F)cc2F)ccc1O [Diflunisal] | 13.1 ± 0.14 | 3.54 | 0.56 | -2.37 |  | -1.6 | -1.55 |  | -0.87 | -0.75 | -0.45 | -2.64 | -1.08 | -0.39 | -2.05 | 
11 | CC1=C(C(=O)O)N2C(=O)[C@@H](NC(=O)[C@H](N)c3ccc(O)cc3)[C@H]2SC1 [Cefadroxil hydrate] | 12.1 ± 0.2 |  | -0.28 |  | 0.01 | -0.23 | -0.79 | -0.45 | -0.19 | -0.42 | -0.45 | -0.39 |  | -0.33 | -0.04 | -0.09
12 | Nc1ccc2cc3ccc(N)cc3nc2c1 [Proflavine Hemisulfate] | 12.06 ± 0.0063 | 5.49 | -8.37 | -8.08 | 5.37 | -9.25 | 6.84 | -8.07 | -4.25 | -4.5 | -2.37 | -4.39 | -5.16 | -2.15 | -6.91 | -5.03
13 | COc1cc(Cc2cnc(N)nc2N)cc(OC)c1OC [Trimethoprim] | 12.4 ± 0.14 |  | 0.44 | 0.2 | -0.5 | 0.14 | -0.06 | 0.07 | -0.46 | 0.25 | -0.6 | -0.12 | 0.27 | -0.22 | 0 | -0.07
14 | O=c1n(CCCN2CCN(c3cccc(Cl)c3)CC2)nc2ccccn12 [Trazodone HCl] |  | -0.06 | -1.59 | -0.6 | -0.86 | -0.97 | 0.92 | 0.22 |  | -0.83 | 0.04 | 0.45 |  | -0.57 | 0.33 | -0.41
